NCOA1 inh = SRC1 coactivator transcriptional activity inhibitors, primary screen, cell-based, luminescence; AID 588354, 2011; inhibition, % at 3.6 µM; HEK293 GAL4-SRC1 luciferase reporter; 360,000 compounds, 0.12% hits;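 active = inhibition above the campaign mean plus 3 SD, with each screening campaign given its own cutoff, cut at about 60% in these data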
LRH-1 inv ag = LRH-1 (NR5A2) inverse agonists, primary screen, cell-based, luminescence, HEK293T, StAR-luciferase reporter; Nuclear receptor subfamily 5 group A member 2 (Homo sapiens), O00482; 360,000 compounds, 0.13% hits; LRH-1 transfected, 24 h; AID 602396, 2012; inhibition, % at 3.6 µM;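 active = inhibition above the mean inhibition of all tested compounds plus 3 SD, cut at about 73% in these data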
Target sequence (O00482 whole entry, looked up): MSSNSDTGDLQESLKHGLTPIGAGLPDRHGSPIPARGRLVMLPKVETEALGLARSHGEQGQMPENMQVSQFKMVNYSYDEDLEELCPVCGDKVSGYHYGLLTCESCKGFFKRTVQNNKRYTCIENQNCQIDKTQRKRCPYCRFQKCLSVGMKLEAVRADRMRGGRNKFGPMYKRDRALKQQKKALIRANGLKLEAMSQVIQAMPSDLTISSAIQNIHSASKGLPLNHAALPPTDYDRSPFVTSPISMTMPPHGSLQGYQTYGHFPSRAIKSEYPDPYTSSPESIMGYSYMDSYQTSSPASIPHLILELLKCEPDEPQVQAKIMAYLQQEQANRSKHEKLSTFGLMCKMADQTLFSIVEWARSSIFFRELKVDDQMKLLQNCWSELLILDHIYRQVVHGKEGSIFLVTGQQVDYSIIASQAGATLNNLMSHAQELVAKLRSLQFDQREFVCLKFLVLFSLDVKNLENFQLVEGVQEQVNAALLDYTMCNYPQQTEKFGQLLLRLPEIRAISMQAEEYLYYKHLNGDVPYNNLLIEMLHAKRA
SRC2 inh = inhibition of GAL4-SRC2 driven luciferase reporter, primary screen, SRC2 inhibitor project, cell-based, luminescence; Nuclear receptor coactivator 2 (Homo sapiens), Q15596; AID 651957, 2012; inhibition, % at 9 µM; 370,000 compounds, 0.17% hits; HEK293 GAL4-SRC2 luciferase reporter;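 active = inhibition above the mean inhibition of all tested compounds plus 3 SD, set per campaign, cut at about 52% in these data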
NR2F2 inh = NR2F2 transcriptional activity inhibitors, primary screen, cell-based, luciferase reporter, HEK293T, luminescence. COUP transcription factor 2 (Homo sapiens), P24468. HEK293T NGFI-A luciferase reporter. inhibition, % at 8.6 µM. 370,000 compounds, 0.7% hits. AID 686940, 2013;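 active = inhibition above a per-plate cutoff, mean inhibition of test wells between control levels plus 3 SD, cut at about 38% in these data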;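 also: cells cotransfected with COUP-TFII expression vector driving the NGFI-A reporter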
NCOA3 inh = SRC3 coactivator transcriptional activity inhibitors, primary screen, cell-based, luminescence | AID 588352, 2011 | Nuclear receptor coactivator 3 (Homo sapiens), Q9Y6Q9 | 360,000 compounds, 0.17% hits | HEK293 GAL4-SRC3 luciferase reporter | inhibition, % at 3.6 µM;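 active = inhibition above a per-campaign cutoff, the mean of all compounds plus 3 SD, cut at about 60% in these data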;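 also: higher means less SRC3-driven luciferase light from the GAL4 reporter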
VP16 Luc counter = Gal4-VP16 luciferase reporter inhibitors, counter-screen for COUP-TFII antagonist project, cell-based, luminescence, HEK293; 2,500 compounds, 25% hits; shares compounds with NR2F2 inh; inhibition, % at 8.5 µM; AID 687007, 2013; in the data active = inhibition above about 13%
NR2F2 inh conf = NR2F2 transcriptional activity inhibitors, confirmation, cell-based, luciferase reporter, HEK293, triplicate | shares compounds with NR2F2 inh | HEK293 NGFI-A luciferase reporter, luminescence | inhibition, % at 8.5 µM | 2,500 compounds, 45% hits;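 active = mean inhibition over three repeats above a set limit taken from the earlier primary screen, cut at about 38% in these data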
Of the large screens only hits and unclear results are named; the others gave an inactive call (follow-up assays come after a bar, where shown). Only some compounds are listed: those with a hit (about 0.84% of all), similar ones and a draw of the others.

COCc1ccc(C(=O)N2CCC(CCC(=O)Nc3cccc(C)c3)CC2)s1	NR2F2 inh 40 | VP16 Luc counter 30 | NR2F2 inh conf inactive
O=C(Nc1ccc(Br)cc1)OCCCN1CCC2(CCCCC2)C1=O	none (no result: NCOA1 inh, LRH-1 inv ag, NCOA3 inh)
CCC(=O)NC(c1ccc(C)cc1)c1ccc2cccnc2c1O (centres undefined)	NCOA3 inh 64
COc1ccc(/C=C2\SC(=S)N(CCCC(=O)N3CCCCC3CCO)C2=O)cc1 (centres undefined)	SRC2 inh 77, NR2F2 inh 54 | VP16 Luc counter 42 | NR2F2 inh conf inactive
c1ccc2[nH]c(CNc3nc(N4CCOCC4)nc4c3ncn4-c3ccsc3)nc2c1	NR2F2 inh 52 (no result: NCOA1 inh, LRH-1 inv ag, SRC2 inh, NCOA3 inh) | VP16 Luc counter 20 | NR2F2 inh conf 46
CC(C)N1CCc2c(sc(NC(=O)c3cc(-c4cccs4)nc4ccccc34)c2C(N)=O)C1	none (no result: SRC2 inh, NR2F2 inh)
COC(=O)[C@]1(C)CCC[C@@]2(C)C3CC[C@@]4(C)C[C@]3(CCC21)CC(=O)N4 (some centres undefined)	none
COc1ccc(C(=O)c2ccccc2)c2c(O)ccc(C(=O)c3ccccc3)c12	NR2F2 inh 43 | VP16 Luc counter inactive | NR2F2 inh conf 63
COc1ccc(CC(=O)Nc2ccc(-c3cn4cccc(C)c4n3)cc2)cc1OC	none
CN1C(=O)c2cc(NC(=O)Nc3ccccc3)ccc2OC[C@H]2O[C@@H](CC(=O)NC3Cc4ccccc4C3)CC[C@@H]21	none (no result: NCOA1 inh, LRH-1 inv ag, NCOA3 inh)
CCc1ccccc1NC(=O)Cn1cccc1C1=NC(c2ccccc2)CO1 (centres undefined)	none
Cn1nc(C(C)(C)C)cc1C(=O)N1CCCCC1c1cc(C(=O)Nc2ccccc2Cl)no1 (centres undefined)	NR2F2 inh 48 | VP16 Luc counter inactive | NR2F2 inh conf inactive
Nc1nonc1C(=O)NCCNCc1ccccc1OCc1ccccc1F	none
Nc1nc2ncc(CNc3ccc(C(=O)N[C@@H](CCC(=O)O)C(=O)O)cc3)nc2c(=O)[nH]1	none
CCCCCCCC[n+]1cccc2c3ccccc3ccc21	LRH-1 inv ag 88.2, NR2F2 inh 79.9, NCOA3 inh 81.1 | VP16 Luc counter 13.6 | NR2F2 inh conf 77.3
O=C(CSc1nc2ccccc2o1)Nc1nc2c(s1)CCCC2	NR2F2 inh 52 | VP16 Luc counter inactive | NR2F2 inh conf inactive
CC1CC(C)C(=O)C(C(CC2CC(=O)NC(=O)C2)OC(=O)CC(=O)c2ccccc2)C1 (centres undefined)	NCOA1 inh 80, LRH-1 inv ag 98, SRC2 inh 54, NR2F2 inh 71, NCOA3 inh 85 | VP16 Luc counter inactive | NR2F2 inh conf 50
COc1ccc(NC(=O)c2ccc(CN3CCN(c4ccccc4)CC3)cc2)cc1	NR2F2 inh 48 | VP16 Luc counter inactive | NR2F2 inh conf inactive
COc1cccc(C(=O)N[C@H](C(=O)N2CCC[C@H]2C(=O)NCc2ccccc2)C2CCCCC2)c1	none (no result: NCOA1 inh, LRH-1 inv ag, NCOA3 inh)
COC(=O)C1CCC(CNC(=O)C(Cc2ccc3c(c2)OCO3)NC(C)=O)CC1 (centres undefined)	none (no result: NCOA1 inh, LRH-1 inv ag, NCOA3 inh)
Cc1ccc(/C=C2/SC(=S)N(CCCC(=O)Nc3ccc(O)cc3)C2=O)cc1	SRC2 inh 85, NR2F2 inh 70 | VP16 Luc counter inactive | NR2F2 inh conf inactive
Nc1ccn([C@@H]2O[C@H](CO)[C@@H](O)[C@@H]2O)c(=O)n1	none
O=C(Nc1ccc(N2CCN(C(=O)c3ccccc3)CC2)c(Cl)c1)c1ccc(Br)o1	NR2F2 inh 40 | VP16 Luc counter inactive | NR2F2 inh conf inactive
O=C(Nc1ccc(-c2nc3ccccc3o2)c(O)c1)c1cc(-n2cnnc2)ccc1Cl	NR2F2 inh 44.4 | VP16 Luc counter inactive | NR2F2 inh conf inactive
Cc1cccc(OCC(=O)Nc2ccncc2)c1C	NR2F2 inh 39.3 | VP16 Luc counter inactive | NR2F2 inh conf inactive
CC1(Cc2ccc3ccccc3n2)C(=O)Nc2ccc(OC(F)(F)F)cc21 (centres undefined)	NR2F2 inh 90 | VP16 Luc counter inactive | NR2F2 inh conf inactive
CCOC(=O)N=Nc1c2ccccc2c2nc3no[nH]c3nc12	NCOA3 inh 89
